Experimental findings from ChEMBL document CHEMBL1961873, “Compounds: GSK PKIS; Assays: Nanosyn kinase panel” (2012) are described below.

The target of assay [1] is Tyrosine-protein kinase CSK (Homo sapiens) (UniProt P41240). The conditions noted are these: at 1 µM.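 Further: each value is an averaged inhibition reading.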
The target in assay [2] is T1, Discoidin domain-containing receptor 2 (Homo sapiens) (UniProt Q16832).
T1 sequence (whole entry): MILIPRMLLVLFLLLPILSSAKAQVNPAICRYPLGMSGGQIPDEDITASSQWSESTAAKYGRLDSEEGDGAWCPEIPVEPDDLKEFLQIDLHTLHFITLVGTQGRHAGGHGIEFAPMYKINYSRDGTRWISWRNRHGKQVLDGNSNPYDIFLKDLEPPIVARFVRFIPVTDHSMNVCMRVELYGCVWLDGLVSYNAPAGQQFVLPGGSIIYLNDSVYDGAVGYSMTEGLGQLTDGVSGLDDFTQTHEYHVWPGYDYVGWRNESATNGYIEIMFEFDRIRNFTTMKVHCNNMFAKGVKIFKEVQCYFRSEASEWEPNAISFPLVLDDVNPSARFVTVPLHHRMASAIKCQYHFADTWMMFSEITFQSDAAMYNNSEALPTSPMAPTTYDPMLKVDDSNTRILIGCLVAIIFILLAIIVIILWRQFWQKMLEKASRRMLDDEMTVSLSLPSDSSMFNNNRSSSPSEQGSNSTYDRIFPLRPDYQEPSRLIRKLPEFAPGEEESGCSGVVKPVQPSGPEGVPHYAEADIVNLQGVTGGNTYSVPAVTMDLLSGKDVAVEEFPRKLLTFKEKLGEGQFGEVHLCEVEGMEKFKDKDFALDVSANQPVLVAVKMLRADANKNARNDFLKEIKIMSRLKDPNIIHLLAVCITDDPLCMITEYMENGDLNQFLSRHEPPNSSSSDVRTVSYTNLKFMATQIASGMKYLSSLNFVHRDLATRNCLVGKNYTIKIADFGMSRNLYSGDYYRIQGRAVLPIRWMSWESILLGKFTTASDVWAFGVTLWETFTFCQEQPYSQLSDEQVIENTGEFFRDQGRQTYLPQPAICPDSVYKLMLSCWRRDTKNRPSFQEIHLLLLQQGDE
The settings on record: at 0.1 µM.

The target of assay [3] is T1, Discoidin domain-containing receptor 2 (Homo sapiens). The settings on record: at 1 µM.
Assay [4] concerns the target Epidermal growth factor receptor (Homo sapiens) (UniProt P00533). The settings on record: at 0.1 µM.
The target is the same in assay [5]. The conditions noted are these: at 1 µM.
The subject of assay [6] is Epidermal growth factor receptor (Homo sapiens), P00533 [L858R]. The conditions noted are these: at 0.1 µM.
Assay [7] has the same test system. The settings on record: at 1 µM.
Assay [8] has as its system Epidermal growth factor receptor (Homo sapiens), P00533 [L861Q]. The conditions noted are these: at 0.1 µM.
For assay [9] the test system is unchanged. The settings on record: at 1 µM.
In assay [10] the test system is Epidermal growth factor receptor (Homo sapiens), P00533 [T790M]. The conditions noted are these: at 0.1 µM.
The test system is the same in assay [11]. The settings on record: at 1 µM.
Assay [12] deals with Epidermal growth factor receptor (Homo sapiens), P00533 [L858R,T790M]. The settings on record: at 0.1 µM.
For assay [13] the test system is unchanged. The settings on record: at 1 µM.
Assay [14] deals with Ephrin type-A receptor 2 (Homo sapiens) (UniProt P29317). The conditions noted are these: at 0.1 µM.
Assay [15] shares this target. The settings on record: at 1 µM.
Assay [16] addresses T2, Ephrin type-A receptor 3 (Homo sapiens) (UniProt P29320).
T2 sequence (whole entry): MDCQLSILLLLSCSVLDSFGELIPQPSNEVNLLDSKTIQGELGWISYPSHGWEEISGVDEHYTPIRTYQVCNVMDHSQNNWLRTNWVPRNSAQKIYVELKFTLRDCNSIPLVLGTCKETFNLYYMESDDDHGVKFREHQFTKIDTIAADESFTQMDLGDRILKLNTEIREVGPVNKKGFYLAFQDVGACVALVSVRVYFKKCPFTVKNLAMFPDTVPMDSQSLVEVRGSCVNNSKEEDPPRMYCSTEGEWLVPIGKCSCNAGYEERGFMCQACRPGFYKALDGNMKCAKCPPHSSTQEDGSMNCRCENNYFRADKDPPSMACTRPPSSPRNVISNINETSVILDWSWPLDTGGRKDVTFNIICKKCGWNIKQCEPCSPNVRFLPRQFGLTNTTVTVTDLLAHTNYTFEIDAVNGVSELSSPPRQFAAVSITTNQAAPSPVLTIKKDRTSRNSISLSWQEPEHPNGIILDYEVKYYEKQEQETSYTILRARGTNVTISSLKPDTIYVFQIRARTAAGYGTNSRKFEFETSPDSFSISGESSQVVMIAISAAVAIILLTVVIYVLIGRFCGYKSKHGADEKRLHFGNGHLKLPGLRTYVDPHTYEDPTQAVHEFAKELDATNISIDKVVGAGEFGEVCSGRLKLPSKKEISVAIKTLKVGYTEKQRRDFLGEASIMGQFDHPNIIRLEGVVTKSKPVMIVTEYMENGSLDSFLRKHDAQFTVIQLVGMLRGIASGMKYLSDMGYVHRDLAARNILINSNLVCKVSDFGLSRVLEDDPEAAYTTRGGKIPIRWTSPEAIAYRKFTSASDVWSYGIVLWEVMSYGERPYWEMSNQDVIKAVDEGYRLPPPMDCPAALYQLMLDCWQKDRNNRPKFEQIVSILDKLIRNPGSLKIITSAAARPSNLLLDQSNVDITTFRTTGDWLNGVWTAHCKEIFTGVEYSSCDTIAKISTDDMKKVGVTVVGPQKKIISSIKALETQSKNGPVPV
The conditions noted are these: at 0.1 µM.

For assay [17], the target named is T2, Ephrin type-A receptor 3 (Homo sapiens). The conditions noted are these: at 1 µM.
In assay [18] the target is Ephrin type-A receptor 4 (Homo sapiens) (UniProt P54764). The settings on record: at 0.1 µM.
Assay [19] has the same target. The settings on record: at 1 µM.
The target in assay [20] is T3, Ephrin type-B receptor 2 (Homo sapiens) (UniProt P29323).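 Further: reported as mean inhibition of EPHB2, from the GSK PKIS dataset.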
T3 sequence (whole entry): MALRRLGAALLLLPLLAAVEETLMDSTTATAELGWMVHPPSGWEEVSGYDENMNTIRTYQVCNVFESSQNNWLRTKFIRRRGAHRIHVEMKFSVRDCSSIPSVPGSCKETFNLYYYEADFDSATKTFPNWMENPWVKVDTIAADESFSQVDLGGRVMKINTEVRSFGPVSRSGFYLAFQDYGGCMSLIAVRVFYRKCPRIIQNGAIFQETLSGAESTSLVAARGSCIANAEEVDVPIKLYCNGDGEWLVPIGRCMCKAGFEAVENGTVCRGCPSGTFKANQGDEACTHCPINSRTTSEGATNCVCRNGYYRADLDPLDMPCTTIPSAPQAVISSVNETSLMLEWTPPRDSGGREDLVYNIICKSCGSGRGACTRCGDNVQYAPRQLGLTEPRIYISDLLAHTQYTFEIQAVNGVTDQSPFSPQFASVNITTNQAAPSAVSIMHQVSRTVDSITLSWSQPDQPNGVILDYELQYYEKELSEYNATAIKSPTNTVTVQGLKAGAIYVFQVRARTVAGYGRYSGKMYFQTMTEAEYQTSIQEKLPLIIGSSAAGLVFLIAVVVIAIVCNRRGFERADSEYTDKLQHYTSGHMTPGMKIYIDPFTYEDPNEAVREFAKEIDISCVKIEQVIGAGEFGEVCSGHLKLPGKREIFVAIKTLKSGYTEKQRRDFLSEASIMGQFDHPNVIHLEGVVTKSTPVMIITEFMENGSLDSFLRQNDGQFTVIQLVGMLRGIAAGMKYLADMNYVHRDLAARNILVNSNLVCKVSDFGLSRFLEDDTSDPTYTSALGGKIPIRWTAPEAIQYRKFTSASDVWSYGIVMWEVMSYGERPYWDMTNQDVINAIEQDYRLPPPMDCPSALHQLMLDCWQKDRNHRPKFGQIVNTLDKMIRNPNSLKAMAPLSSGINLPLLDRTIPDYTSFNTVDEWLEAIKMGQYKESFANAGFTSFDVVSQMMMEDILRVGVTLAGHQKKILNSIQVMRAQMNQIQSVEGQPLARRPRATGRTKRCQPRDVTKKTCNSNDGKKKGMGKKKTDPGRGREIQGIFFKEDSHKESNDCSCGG
The settings on record: at 0.1 µM.

Chain of Ephrin type-A receptor 2 (Homo sapiens) (P29317 whole entry): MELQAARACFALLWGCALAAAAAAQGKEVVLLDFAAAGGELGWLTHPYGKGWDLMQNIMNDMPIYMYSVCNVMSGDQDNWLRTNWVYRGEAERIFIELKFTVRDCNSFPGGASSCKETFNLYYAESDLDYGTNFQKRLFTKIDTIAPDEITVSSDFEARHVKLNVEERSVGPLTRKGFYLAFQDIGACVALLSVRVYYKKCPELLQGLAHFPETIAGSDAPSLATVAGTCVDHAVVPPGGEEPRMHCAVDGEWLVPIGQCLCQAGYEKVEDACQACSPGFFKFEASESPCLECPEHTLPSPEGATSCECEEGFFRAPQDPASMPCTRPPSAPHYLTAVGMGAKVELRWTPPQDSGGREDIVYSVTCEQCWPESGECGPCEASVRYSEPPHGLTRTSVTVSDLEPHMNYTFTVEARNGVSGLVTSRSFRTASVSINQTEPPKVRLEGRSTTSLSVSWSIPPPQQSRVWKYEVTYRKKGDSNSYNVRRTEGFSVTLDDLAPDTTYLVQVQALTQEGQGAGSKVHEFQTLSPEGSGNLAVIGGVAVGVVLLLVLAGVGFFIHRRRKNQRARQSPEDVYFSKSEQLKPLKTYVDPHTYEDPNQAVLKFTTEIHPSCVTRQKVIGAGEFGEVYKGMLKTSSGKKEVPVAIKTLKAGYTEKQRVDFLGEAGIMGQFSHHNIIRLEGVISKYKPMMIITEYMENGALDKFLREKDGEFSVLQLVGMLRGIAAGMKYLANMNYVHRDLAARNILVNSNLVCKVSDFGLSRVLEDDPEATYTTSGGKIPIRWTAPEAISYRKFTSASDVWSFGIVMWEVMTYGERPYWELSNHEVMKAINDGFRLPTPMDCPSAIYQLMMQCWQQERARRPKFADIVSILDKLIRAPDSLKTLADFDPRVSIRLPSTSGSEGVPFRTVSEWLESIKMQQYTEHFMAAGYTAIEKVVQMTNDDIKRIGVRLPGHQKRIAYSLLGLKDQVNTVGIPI
Chain of Epidermal growth factor receptor (Homo sapiens), P00533 [T790M] (P00533 whole entry T790M): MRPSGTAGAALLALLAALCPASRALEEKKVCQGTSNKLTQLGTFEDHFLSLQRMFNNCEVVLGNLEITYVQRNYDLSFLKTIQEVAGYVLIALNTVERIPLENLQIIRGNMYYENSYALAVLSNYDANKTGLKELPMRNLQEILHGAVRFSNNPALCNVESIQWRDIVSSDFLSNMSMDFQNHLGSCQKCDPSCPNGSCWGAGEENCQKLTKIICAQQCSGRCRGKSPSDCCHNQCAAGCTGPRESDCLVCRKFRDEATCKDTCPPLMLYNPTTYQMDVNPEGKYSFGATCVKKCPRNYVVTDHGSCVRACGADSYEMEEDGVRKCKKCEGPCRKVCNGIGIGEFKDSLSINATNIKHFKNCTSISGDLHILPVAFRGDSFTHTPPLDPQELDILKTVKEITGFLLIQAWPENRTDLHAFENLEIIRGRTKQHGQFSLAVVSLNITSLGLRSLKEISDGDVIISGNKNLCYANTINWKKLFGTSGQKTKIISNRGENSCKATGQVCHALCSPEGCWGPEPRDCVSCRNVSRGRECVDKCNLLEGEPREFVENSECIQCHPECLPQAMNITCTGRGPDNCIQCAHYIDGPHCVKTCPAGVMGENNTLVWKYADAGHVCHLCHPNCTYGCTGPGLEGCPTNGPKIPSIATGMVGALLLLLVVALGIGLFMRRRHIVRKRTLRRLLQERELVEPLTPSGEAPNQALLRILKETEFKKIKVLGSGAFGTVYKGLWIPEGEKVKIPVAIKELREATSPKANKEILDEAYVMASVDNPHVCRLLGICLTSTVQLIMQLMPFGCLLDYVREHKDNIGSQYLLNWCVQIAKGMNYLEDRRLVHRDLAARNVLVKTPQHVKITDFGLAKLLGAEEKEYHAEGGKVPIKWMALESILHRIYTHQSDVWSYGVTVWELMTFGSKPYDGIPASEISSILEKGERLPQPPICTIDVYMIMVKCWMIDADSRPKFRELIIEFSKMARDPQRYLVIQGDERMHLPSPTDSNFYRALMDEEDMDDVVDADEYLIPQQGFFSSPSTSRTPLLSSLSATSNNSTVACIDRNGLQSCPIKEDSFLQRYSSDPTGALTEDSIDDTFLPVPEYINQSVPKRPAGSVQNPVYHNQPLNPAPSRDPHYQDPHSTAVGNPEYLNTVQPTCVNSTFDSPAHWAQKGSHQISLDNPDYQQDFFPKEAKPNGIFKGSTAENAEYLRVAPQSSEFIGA
Chain of Epidermal growth factor receptor (Homo sapiens), P00533 [L858R,T790M] (P00533 whole entry T790M/L858R, looked up): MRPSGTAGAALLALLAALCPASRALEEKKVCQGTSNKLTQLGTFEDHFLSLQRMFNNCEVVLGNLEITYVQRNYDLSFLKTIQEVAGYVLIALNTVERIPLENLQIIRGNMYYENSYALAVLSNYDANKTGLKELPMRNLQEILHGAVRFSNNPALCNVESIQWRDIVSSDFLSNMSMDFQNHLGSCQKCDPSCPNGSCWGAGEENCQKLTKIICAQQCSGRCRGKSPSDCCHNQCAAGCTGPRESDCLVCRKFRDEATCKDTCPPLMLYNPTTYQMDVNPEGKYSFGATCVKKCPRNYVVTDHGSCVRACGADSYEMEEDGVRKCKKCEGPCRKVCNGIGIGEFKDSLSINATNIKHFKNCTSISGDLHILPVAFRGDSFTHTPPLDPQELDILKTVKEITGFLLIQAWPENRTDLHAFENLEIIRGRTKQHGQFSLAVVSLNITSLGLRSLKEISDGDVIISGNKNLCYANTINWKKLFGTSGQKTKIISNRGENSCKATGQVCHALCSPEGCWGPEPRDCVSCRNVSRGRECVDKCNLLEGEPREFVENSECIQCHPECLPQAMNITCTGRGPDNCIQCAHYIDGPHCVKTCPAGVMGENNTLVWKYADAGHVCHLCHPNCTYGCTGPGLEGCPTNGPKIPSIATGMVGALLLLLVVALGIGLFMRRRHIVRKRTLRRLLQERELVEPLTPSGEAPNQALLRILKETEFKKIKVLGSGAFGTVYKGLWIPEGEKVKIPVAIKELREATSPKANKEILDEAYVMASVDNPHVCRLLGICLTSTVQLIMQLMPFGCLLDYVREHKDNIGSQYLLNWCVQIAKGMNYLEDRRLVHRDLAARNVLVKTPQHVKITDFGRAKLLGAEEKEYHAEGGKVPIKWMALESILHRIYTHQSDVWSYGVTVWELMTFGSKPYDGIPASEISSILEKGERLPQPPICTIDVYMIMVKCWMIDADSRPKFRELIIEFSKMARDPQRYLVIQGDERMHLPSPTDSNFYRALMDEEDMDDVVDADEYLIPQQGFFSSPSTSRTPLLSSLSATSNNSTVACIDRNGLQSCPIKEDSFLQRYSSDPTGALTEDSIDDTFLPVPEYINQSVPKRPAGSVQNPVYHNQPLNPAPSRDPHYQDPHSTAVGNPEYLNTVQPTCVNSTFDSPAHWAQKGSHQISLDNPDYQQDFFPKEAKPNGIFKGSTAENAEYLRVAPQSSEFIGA
Chain of Epidermal growth factor receptor (Homo sapiens), P00533 [L858R] (P00533 whole entry L858R): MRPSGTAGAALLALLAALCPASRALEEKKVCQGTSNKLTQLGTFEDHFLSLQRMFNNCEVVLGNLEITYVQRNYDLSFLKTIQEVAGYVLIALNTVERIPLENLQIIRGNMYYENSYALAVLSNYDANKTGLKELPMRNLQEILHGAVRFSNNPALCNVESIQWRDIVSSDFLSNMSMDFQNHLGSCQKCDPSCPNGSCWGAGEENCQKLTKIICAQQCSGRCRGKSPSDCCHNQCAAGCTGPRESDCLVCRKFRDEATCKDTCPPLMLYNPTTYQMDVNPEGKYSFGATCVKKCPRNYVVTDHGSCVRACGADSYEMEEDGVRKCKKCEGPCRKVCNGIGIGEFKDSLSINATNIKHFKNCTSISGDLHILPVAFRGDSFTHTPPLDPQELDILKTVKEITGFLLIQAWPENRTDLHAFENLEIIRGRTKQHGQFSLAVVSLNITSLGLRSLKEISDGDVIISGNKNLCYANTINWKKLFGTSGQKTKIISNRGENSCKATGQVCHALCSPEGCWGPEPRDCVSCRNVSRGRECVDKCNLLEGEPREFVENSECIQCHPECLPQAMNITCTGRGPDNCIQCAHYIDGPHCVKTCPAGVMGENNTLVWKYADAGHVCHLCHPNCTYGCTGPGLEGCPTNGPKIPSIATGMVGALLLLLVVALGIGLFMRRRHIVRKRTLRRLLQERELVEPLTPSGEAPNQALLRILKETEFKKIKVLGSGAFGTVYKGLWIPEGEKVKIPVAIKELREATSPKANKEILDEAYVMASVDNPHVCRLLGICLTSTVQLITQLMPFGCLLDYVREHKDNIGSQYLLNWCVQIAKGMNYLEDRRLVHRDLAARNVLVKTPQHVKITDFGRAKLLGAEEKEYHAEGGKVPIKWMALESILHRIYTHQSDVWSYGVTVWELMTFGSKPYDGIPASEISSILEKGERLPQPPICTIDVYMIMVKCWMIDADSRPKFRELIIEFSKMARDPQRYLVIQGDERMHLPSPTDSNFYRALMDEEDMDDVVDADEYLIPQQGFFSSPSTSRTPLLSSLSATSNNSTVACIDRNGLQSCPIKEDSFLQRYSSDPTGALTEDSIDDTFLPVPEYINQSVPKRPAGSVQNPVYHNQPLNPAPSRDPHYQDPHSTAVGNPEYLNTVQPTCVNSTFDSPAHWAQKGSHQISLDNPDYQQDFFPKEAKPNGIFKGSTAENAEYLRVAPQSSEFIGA
Chain of Tyrosine-protein kinase CSK (Homo sapiens) (P41240 2-450 limits assumed): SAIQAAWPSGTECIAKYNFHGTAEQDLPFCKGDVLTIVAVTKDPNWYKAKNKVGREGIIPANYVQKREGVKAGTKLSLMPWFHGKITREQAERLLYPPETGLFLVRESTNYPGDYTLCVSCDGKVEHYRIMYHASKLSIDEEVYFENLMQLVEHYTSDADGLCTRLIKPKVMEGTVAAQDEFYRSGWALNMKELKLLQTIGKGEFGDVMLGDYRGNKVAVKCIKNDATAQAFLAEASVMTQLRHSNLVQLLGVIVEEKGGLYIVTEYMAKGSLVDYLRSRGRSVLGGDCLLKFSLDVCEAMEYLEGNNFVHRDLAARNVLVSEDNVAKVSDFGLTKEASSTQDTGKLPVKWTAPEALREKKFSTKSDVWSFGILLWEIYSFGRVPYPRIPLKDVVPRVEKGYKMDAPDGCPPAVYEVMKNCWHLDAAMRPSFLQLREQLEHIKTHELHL

For orientation: inhibition means the change of the read-out against control, counted positive when it falls. With `COc1cc(C=NNc2ncnc3c2cnn3Cc2ccccc2)ccc1O`, the inhibition in assay [1] is 2.56%; in assay [2] it was -0.76%; in assay [3], 5.7%; in assay [4], 22.5%; in assay [5] it was 66.8%; in [6], 64.3%. The inhibition in assay [7] is 75.5%; in assay [8], 23.4%; in [9] it was 30.6%; in [10] it was -3.01%; in assay [11] it was -3.25%; in assay [12], -1.62%. In addition, the inhibition in assay [13] was -0.48%; in assay [14], 15.6%; in [15] it was 32.4%; in assay [16], -4.93%; in assay [17] it was 3.27%; in [18], 6.93%. The inhibition is 21.7% in [19] and -3.14% in assay [20].

`COc1cccc(-n2ncc3c(N/N=C/c4ccncc4)ncnc32)c1`: the inhibition in assay [1] is 16.8%; in assay [2], 2.12%; in assay [3] it was 9.37%; in assay [4], 3.52%; in [5], 28.8%; in assay [6] it was 20.7%. Further, the inhibition in assay [7] came out at 73.3%; in assay [8], 7.71%; in [9] it was 35.5%; in [10], 2.99%; in assay [11], 5.66%; in assay [12] it was 3.61%. Further, the inhibition in assay [13] was found to be 8.8%; in assay [14], 3.25%; in [15], 15.8%; in [16], 5.89%; in assay [17], 6.97%; in [18], 11.1%. For the same molecule, the figures for the inhibition in assay [19] and in assay [20] were 35.5% and 8.96%, respectively.

As for `CCn1c(-c2nonc2N)nc2c(C#CC(C)(C)O)nc(O[C@@H](CN)c3ccccc3)cc21`, the inhibition is -5.08% in assay [1]; -0.22% in assay [2]; 0.1% in assay [3]; 1.88% in assay [4]; 7.41% in [5]; -1.92% in [6]. Moreover, the inhibition is 4% in [7]; -0.6% in assay [8]; -1.72% in [9]; -1.47% in assay [10]; -1.37% in assay [11]; 0.5% in assay [12]. Moreover, the inhibition in assay [13] is -1.45%; in assay [14] it was -2.73%; in assay [15], -4.53%; in assay [16], -1.47%; in [17], -0.7%; in assay [18], -1.14%. The inhibition in [19] is -4.76%; in assay [20], -2.94%.

In the case of `Fc1ccc(-c2ncn(C3CCNCC3)c2-c2ccnc(Oc3ccccc3)n2)cc1`, the inhibition in assay [1] amounted to 3.34%; in assay [2] it was 1.18%; in assay [3] it was 1.96%; in assay [4], 8.94%; in assay [5], 11.7%; in [6] it was 3.24%. The inhibition in assay [7] was 12.9%; in assay [8], 3.69%; in assay [9], 6.82%; in assay [10], 0.12%; in [11], 2.3%; in assay [12], -1.55%. The inhibition in assay [13] is 0.47%; in assay [14], -5.61%; in assay [15], -5.64%; in assay [16], -1.44%; in assay [17], -1.53%; in [18], 4.92%. In addition, the inhibition in [19] amounted to 5.9%; in assay [20] it was 5.55%.

Regarding `CCn1c(-c2nonc2N)nc2c(C#CC(C)(C)O)ncc(OCC3CCNCC3)c21`, the inhibition in [1] is 3.99%; in assay [2] it was -0.24%; in [3] it was 1.71%; in assay [4], -3.91%; in [5], -3.68%; in assay [6], 2.79%. For the same molecule, the inhibition in assay [7] was determined as 6.24%; in [8], 3.74%; in assay [9], 2.43%; in assay [10] it was 1.64%; in assay [11], 3.59%; in assay [12], 2.99%. Moreover, the inhibition in assay [13] is 3.17%; in [14], -2.64%; in assay [15], -3.81%; in [16], -0.49%; in [17] it was -1.92%; in assay [18] it was 7.43%. The inhibition came out at 7.66% in assay [19] and 1.63% in assay [20].

With `COc1cc2c(cc1Nc1nc(Nc3ccsc3C(N)=O)c3cc[nH]c3n1)N(C(=O)CN(C)C)CCC2`, the inhibition is -4.71% in assay [1]; 2.81% in assay [2]; 5.59% in assay [3]; 0.26% in [6]; 20.5% in assay [7]; 0.9% in [8]. Also, the inhibition in [9] turned out to be 8.73%; in [10] it was 8.68%; in assay [11] it was 55%; in assay [12] it was 29.8%; in assay [13] it was 77.5%; in [14] it was 1.21%. In addition, the inhibition is -1.44% in assay [15]; 1.88% in assay [16]; -0.28% in assay [17]; 0.13% in assay [18]; 4.13% in assay [19]; -6.85% in [20].

On to `COc1cccc(COc2cc(-n3cnc4ccccc43)sc2C(N)=O)c1`, for which the inhibition is 0.56% in [1]; -1.78% in assay [2]; -0.4% in [3]; -1.6% in [4]; 1.95% in assay [5]; -4.25% in [6]. In addition, the inhibition in assay [7] is 2.72%; in assay [8], -1.17%; in assay [9], -0.04%; in assay [10] it was -1.14%; in assay [11], -0.01%; in [12] it was -1.88%. Also, the inhibition was -1.62% in assay [13]; 1.52% in assay [14]; 1.85% in assay [15]; 2.67% in assay [16]; -0.49% in assay [17]; -0.79% in assay [18]. Moreover, the values for the inhibition in [19] and in assay [20] were 3.39% and -2.9%, respectively.
